Test results published in ChEMBL document CHEMBL2218924, “A broad activity screen in support of a chemogenomic map for kinase signalling research and drug discovery” (Biochem J, 2013).

Target: Ribosomal protein S6 kinase alpha-3 (Homo sapiens) (UniProt P51812)
Conditions: at 10 µM

Chain of Ribosomal protein S6 kinase alpha-3 (Homo sapiens) (P51812 whole entry): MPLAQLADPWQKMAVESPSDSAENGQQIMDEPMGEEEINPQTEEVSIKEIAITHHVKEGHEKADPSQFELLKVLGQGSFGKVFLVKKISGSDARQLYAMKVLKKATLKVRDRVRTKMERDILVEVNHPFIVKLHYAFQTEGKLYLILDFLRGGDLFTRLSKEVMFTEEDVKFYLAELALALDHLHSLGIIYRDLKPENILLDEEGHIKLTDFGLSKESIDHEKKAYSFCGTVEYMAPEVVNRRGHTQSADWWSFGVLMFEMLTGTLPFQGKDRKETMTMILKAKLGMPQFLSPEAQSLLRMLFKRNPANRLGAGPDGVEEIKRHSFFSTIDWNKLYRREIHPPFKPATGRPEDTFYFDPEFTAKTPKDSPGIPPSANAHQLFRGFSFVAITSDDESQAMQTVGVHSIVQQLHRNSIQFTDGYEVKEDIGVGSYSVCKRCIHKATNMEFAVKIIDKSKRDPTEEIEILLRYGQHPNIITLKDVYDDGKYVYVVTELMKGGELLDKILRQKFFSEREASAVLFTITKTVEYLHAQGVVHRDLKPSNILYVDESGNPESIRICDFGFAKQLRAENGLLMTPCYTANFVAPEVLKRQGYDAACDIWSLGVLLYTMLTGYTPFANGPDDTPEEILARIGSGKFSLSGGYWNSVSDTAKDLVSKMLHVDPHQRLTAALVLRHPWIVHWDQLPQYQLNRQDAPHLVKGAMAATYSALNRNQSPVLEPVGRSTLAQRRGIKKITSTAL

Structure (SMILES) | residual activity
CCOC(=O)c1c(C)[nH]c(/C=C2\C(=O)Nc3ccccc32)c1C | 75%
NC(=O)c1ccc(-c2nc(-c3ccc4c(c3)OCCO4)c(-c3ccccn3)[nH]2)cc1 | 53%
Nc1nccc(-c2c(-c3ccc(F)cc3)ncn2C2CCNCC2)n1 | 36%
O=C1Nc2ccccc2/C1=C\c1c(Cl)[nH]c2ccccc12 | 25%
O=C(O)/C=C/c1cc(Br)c(Br)c(Br)c1Br | 43%
COc1ccc(-c2cnc3c(-c4ccsc4)cnn3c2)cc1 | 51%
CC(C)N(CCC(=O)c1ccc2ccccc2c1)Cc1ccccc1 | 52%
Oc1cccc(-c2nc(N3CCOCC3)c3oc4ncccc4c3n2)c1 | 64%
NC(=O)c1cccc(-c2cc(Nc3ccc(OC(F)(F)F)cc3)ncn2)c1 | 40%
Cn1sc(=O)n(Cc2ccccc2)c1=O | 65%
Fc1ccc(-c2nc3n(c2-c2ccncc2)CCS3)cc1 | 52%
COc1cc2ncnc(Nc3cccc(Cl)c3)c2cc1OC | 59%
O=C1Cc2c([nH]c3ccc([N+](=O)[O-])cc23)-c2ccccc2N1 | 34%
O=C(c1ccccc1)c1ccc(N2CCOCC2)cc1O | 38%
O=c1cc(N2CCOCC2)oc2c(-c3ccccc3)cccc12 | 55%
CCCCc1c(-c2ccc(O)cc2)[nH]c2nccnc12 | 29%
NCCNc1ncc(C(N)=O)c(Nc2cccc(C(F)(F)F)c2)n1 | 35%
O=C(Nc1nc2ccccc2n1CCN1CCOCC1)c1cccc([N+](=O)[O-])c1 | 83%
N#C/C(=C\c1ccc(O)c(O)c1)C(=O)NCc1ccccc1 | 45%
N#Cc1c(NC(=O)c2cccc3ccccc23)sc2c1CCCC2 | 51%

Target: Ribosomal protein S6 kinase alpha-2 (Homo sapiens) (UniProt Q15349)
Conditions: at 1 µM

Chain of Ribosomal protein S6 kinase alpha-2 (Homo sapiens) (Q15349 whole entry): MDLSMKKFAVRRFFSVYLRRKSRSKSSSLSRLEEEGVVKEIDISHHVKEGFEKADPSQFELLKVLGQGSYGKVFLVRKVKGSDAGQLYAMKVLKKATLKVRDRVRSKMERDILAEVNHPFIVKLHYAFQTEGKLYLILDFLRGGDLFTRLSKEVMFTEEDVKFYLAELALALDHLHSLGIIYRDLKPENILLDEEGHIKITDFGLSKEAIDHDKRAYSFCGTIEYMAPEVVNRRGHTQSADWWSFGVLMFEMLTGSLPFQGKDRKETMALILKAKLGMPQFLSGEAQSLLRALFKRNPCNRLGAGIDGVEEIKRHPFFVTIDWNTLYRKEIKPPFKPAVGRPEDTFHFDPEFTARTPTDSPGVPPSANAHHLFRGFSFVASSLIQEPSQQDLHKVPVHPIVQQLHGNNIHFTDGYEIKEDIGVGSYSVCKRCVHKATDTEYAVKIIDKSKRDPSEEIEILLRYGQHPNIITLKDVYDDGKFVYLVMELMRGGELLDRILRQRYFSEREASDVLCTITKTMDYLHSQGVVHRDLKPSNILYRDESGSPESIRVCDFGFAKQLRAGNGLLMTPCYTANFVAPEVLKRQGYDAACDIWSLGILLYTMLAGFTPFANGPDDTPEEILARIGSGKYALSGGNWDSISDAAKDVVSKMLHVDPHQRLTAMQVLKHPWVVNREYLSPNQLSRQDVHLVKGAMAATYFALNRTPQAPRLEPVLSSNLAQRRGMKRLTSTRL

Structure (SMILES) | residual activity
CCOC(=O)c1c(C)[nH]c(/C=C2\C(=O)Nc3ccccc32)c1C | 72%
Nc1nccc(-c2c(-c3ccc(F)cc3)ncn2C2CCNCC2)n1 | 83%
CCN1/C(=C/C(C)=O)Sc2ccc(OC)cc21 | 77%
Cn1sc(=O)n(Cc2ccccc2)c1=O | 99%
COc1cc2ncnc(Nc3cccc(Cl)c3)c2cc1OC | 87%
CN([C@@H](Cc1ccc(OS(=O)(=O)c2cccc3cnccc23)cc1)C(=O)N1CCN(c2ccccc2)CC1)S(=O)(=O)c1cccc2cnccc12 | 99%
CC(C)(C)c1nc2c3ccc(F)cc3c3c(=O)[nH]ccc3c2[nH]1 | 25%
O=C1Cc2c([nH]c3ccc([N+](=O)[O-])cc23)-c2ccccc2N1 | 38%
O=C1Cc2c([nH]c3ccc(Br)cc23)-c2ccccc2N1 | 12%
CCCCc1c(-c2ccc(O)cc2)[nH]c2nccnc12 | 68%
NCCNc1ncc(C(N)=O)c(Nc2cccc(C(F)(F)F)c2)n1 | 82%
N#C/C(=C\c1ccc(O)c(O)c1)C(=O)NCc1ccccc1 | 122%
